Compounds with a hit are over-represented: about 21% of the library has one in this group of screens.
Pf growth 48h: P. falciparum growth inhibition at 48 hours (one generation); P. falciparum luciferase growth in erythrocytes, 48 h; Potency, µM (doses to about 28.7 µM), inactives show at the highest dose activity change, negative = inhibition, actives largely listed as inhibitors; 310,000 compounds, 5.9% hits; also: potency is read from the fitted curve at half-maximal effect; % is scaled to controls: 0 for no effect and ±100 for the full control effect
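Here the parasites carry a stable luciferase gene and grow inside erythrocytes in Albumax-based RPMI medium with compound for one erythrocytic cycle. Activity is scored as loss of luminescent signal.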
CHX counter: counter-screen hit for Shiga toxin inhibitors, cycloheximide. 300,000 compounds, 12% hits. max response, %. cell reporter, cycloheximide protein synthesis inhibition counterscreen; in the data active = max response mostly above about 13%, no sharp cut-off; inactive = mostly below about 14%; also: read at 38.3 µM for the half of the compounds with a filed dose; 0% is about no effect
Pf growth 96h: P. falciparum growth inhibition at 96 hours | P. falciparum luciferase reporter growth, 96 h | Potency, µM (top dose mostly 28.7 µM), for the others: at the top dose activity change, negative = inhibition, actives largely listed as inhibitors | 320,000 compounds, 6.9% hits; also: potency is read from the fitted curve at half-maximal effect; % is scaled to controls: 0 for no effect and ±100 for the full control effect
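Cell-based qHTS: luciferase-tagged P. falciparum in erythrocytes (2% hematocrit, 0.05% parasitemia final) incubated with compounds for 96 hours, 37 C, 5% CO2; luciferase detection reagent then added and luminescence measured.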
NS1 function inh: inhibitors of influenza NS1 protein function | 270,000 compounds, 0.4% hits | AID 2326 | Potency, µM (titrated, usually from 46.1 µM), without a hit: at the highest dose activity, positive = more growth; calls by dose curve; also: potency is read from the fitted curve at half-maximal effect; actives are rising curves; nearly all actives have a fitted effect of over 50% in size
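In this qHTS, NS1 from influenza A is expressed in budding yeast, where it slows growth. Cells are switched from glucose to 2% galactose medium (pH 6.0, -URA), treated with compound, and growth recovery is read at OD600.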
Shiga toxin inh: inhibitors of Shiga toxin in Vero cells | Vero cells, Shiga toxin protein synthesis inhibition reporter | inhibition, % at 38.7 µM | 290,000 compounds, 9.2% hits | AID 2315; in the data active = inhibition mostly above about 28%, no sharp cut-off; inactive = mostly below about 43%; also: 0% is about no effect
SARS PLpro yeast: inhibitors of SARS-CoV papain-like protease in yeast. 330,000 compounds, 0.19% hits. AID 485353. Potency, µM (top dose mostly 32.9 µM), without a hit: at the highest dose activity, positive = growth rescue, usual class: activators. S. cerevisiae expressing SARS-CoV PLpro, growth rescue; calls by dose curve; also: potency is read from the fitted curve at half-maximal effect; 0% is about no effect; nearly all actives have a fitted effect of over 55% in size
The depositor's hits bear a star; ? = inconclusive; . = no result given; [ ] = remark or other dose. Unless noted, calls follow the shape of the dose curve; as a rule, active = well fitted inhibition curve with a large enough effect; inconclusive = small, poorly fitted or top-dose-only effect, or another doubt; inactive = no such curve, though single readings can be large or run the other way.

SMILES	Pf growth 48h	CHX counter	Pf growth 96h	NS1 function inh	Shiga toxin inh	SARS PLpro yeast
CCN(c1ccccc1)S(=O)(=O)c1ccc(Cl)c(NC(=O)COC(=O)c2ccc[nH]c2=O)c1	-9%	2	14%	0%	-11	-1%
COc1ccc(NC(=S)Nc2ccccn2)cc1	258%	46*	39%	-10%	135*	26%
COc1ccccc1N1CCN(C(=O)CCSCc2ccccc2F)CC1	14%	20	?	.	49*	1%
COc1cccc(C(C(=O)NC2CCCCC2)N(C(=O)c2csnn2)C2CC2)c1 (configuration not stated)	-3%	-1	-27%	-1%	7	1%
CC(C)c1ccc(NC(=O)C2CC3CCC2C3)cc1 (configuration not stated)	123%	53*	-28%	-24%	86*	-13%
COc1ccc(Oc2cc(C(F)(F)F)nc(N(C)C)n2)cc1	0%	-3	0%	0%	-18	0%
COc1cc(NC(=S)NC(=O)c2ccccc2C)ccc1NC(=O)c1cccs1	?	-1	-29%	14%	6	-2%
COc1ccc(N2CCN(C(=O)c3oc4c(c3C)C(=O)CCC4)CC2)cc1	-5%	-5	-1%	-5%	-10	1%
O=C(c1ccc(OC2CCN(Cc3ccccn3)CC2)cc1)N1CCC[C@H]1CO	-1%	-2	3.7µM*	3%	32	4%
COc1ccc(-c2cc(C(=O)Nc3ccc(C)cc3)no2)cc1	10%	0	18%	-1%	3	.
CN(Cc1ccc(Cl)cc1)C(=O)c1ccc(S(=O)(=O)NCc2ccco2)cc1	?	.	?	.	.	-3%
CCn1cnc2cc(NCc3ccc(N(C)C)cc3)ccc21	96%	52*	5%	.	154*	1%
Cc1cc(CN2CCCC(C(=O)Nc3cccc(-n4cccn4)c3)C2)cc(C)c1O (configuration not stated)	?	-2	33%	-9%	-3	0%
Cc1ccc(C)c(NC(=O)C2CCCN(S(=O)(=O)c3ccc4[nH]c(=O)ccc4c3)C2)c1 (configuration not stated)	8%	-3	3%	4%	14	-1%
COc1ccccc1OCCNC(=O)c1cc(C2CC2)nc2c1cnn2C(C)C	?	.	10µM*	.	.	-16%
CC12CCC(C(=O)N3CCCCC3)([C@H](Br)C1=O)C2(C)C (some centres not stated)	-6%	-1	-10%	-3%	-9	5%
CC(=O)Nc1ccc(N/C=C/C(=O)c2ccc(C)o2)cc1	34%	22*	.	-65%	71*	-5%
CCOC(=O)N1CCC(N(CCOC)C(=O)Nc2ccc(CC)cc2)CC1	-26%	-2	7.4µM*	-12%	5	-3%
CSc1ccc(CN(C)C(=O)c2cc(=O)[nH]c3ccccc23)cc1	-14%	-7	-11%	3%	-5	-7%
COc1ccc2[nH]c(C)c(CCNCc3cc(OC)c4c(c3)OCO4)c2c1	7.4µM*	.	?	.	.	2%
CCN1CCN(CC(O)COC(c2ccccc2)c2ccccc2C)CC1 (configuration not stated)	0%	-4	-33%	2%	-3	0%
Oc1ccc(Br)cc1CNc1cnc2ccccc2c1	?	2	12µM*	-6%	21	-10%
O=C(c1ccco1)N1CCN(CC(=O)N2c3ccccc3CCc3ccccc32)CC1	?	-2	10µM*	-12%	-12	1%
COc1ccc(F)cc1CN1CCN(CC(=O)Nc2ccccc2C(=O)NC2CC2)CC1	?	.	?	.	.	1%
CN1CCC(=O)N(CCOc2ccccc2)CC1	-1%	6	-12%	4%	-7	-6%
CC1C[N+](=C2C=C(N3CCOCC3)CC(C)(C)C2)CC(C)O1 (configuration not stated)	?	4	12µM*	-3%	-4	7%
COc1cc(C(=S)N2CCOCC2)cc(OC)c1OS(=O)(=O)c1ccc(C)cc1	-19%	-2	-36%	10%	-2	-3%
CC(=O)N/N=C/c1c(C)[nH]n(-c2ccccc2)c1=O	?	-5	44%	.	7	-3%
CC12CCC(C(=O)NCc3ccccc3Cl)(CC1=O)C2(C)C (configuration not stated)	3%	1	0%	2%	2	1%
